Screening results deposited in PubChem by National Center for Advancing Translational Sciences (NCATS).
LASV entry inh – blocks Lassa virus binding to or entry into cells. Lassa virus pseudotype entry inhibition, cell reporter. Potency, µM (titrated, usually from 37.9 µM), without a hit: top-dose activity change, negative = inhibition, usual class: inhibitors. 1.2% of 300,000 active; calls by dose curve; tested in HEK293 cells; note: potency is the fitted concentration of half-maximal effect; % is set by controls: 0 for no effect and ±100 for the full control effect; nearly all actives have a fitted effect of over 50% in size
Cycloheximide cs – counter-screen for Shiga toxin inhibitors: cycloheximide protein synthesis inhibition | cell reporter, cycloheximide protein synthesis inhibition counterscreen | 12% of 300,000 active | max response, % | AID 2314; in the data active = max response mostly above about 13%, no sharp cut-off; inactive = mostly below about 14%; note: read at 38.3 µM for the half of the compounds with a filed dose; 0% is about no effect
HCV inh – inhibitors of hepatitis C virus infection. Huh7.5.1 HCVcc-Cre infection, luciferase reporter, 44 h. Potency, µM (series often up to 41.8 µM), for inactives: at the highest dose activity change, negative = inhibition, usual class: inhibitors. 3.4% of 340,000 active. AID 651820; active = well fitted inhibition curve with a large enough effect; inconclusive = small, poorly fitted or top-dose-only effect, or another doubt; inactive = no such curve, though single readings can be large or run the other way; note: potency is the fitted concentration of half-maximal effect; % is set by controls: 0 for no effect and ±100 for the full control effect
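Infectious HCVcc-Cre (~0.5 moi) was added to cells just after compound, with cells seeded 4 h earlier at 1,000 per well. Luciferase activity after 44 h culture reported infection; substrate was incubated 15 min at room temperature before reading.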
Marburg entry inh – blocks Marburg virus binding to or entry into cells | Marburg virus pseudotyped entry inhibition, cell reporter | Potency, µM (top dose mostly 37.8 µM), inactives show top-dose activity change, negative = inhibition, most hits filed as inhibitors | 1.8% of 300,000 active | AID 540276; calls by dose curve; tested in HEK293 cells; note: potency is the fitted concentration of half-maximal effect; % is set by controls: 0 for no effect and ±100 for the full control effect
FMDV inh – antivirals against foot and mouth disease virus; FMDV antiviral cell-based qHTS; Potency, µM (highest dose often 57.9 µM), without a hit: top-dose activity change, negative = inhibition, most hits filed as inhibitors; 1.2% of 410,000 active; calls by dose curve; tested in HEK293T cells; note: read-out not given here; potency is the fitted concentration of half-maximal effect; % is set by controls: 0 for no effect and ±100 for the full control effect; nearly all actives have a fitted effect of over 45% in size
Shiga inhibitor – Shiga toxin inhibition; Vero cells, Shiga toxin protein synthesis inhibition reporter; 9.2% of 290,000 active; inhibition, % at 38.7 µM; in the data active = inhibition mostly above about 28%, no sharp cut-off; inactive = mostly below about 43%; note: 0% is about no effect
The depositor's hits bear a star; [ ] = dose if it differs, or a comment. The list is not random: actives were taken first. Their share in the collection is about 13%.

What do the screens show for `COn1c(-n2nc(C)cc2C)nc2ccccc2c1=O`?
LASV entry inh: -0.5%; Cycloheximide cs: 14.9; HCV inh: 15.9%; Marburg entry inh: 2.6%; FMDV inh: -12.8%; Shiga inhibitor: 23.0

What do the screens show for `Cc1ccc(CNc2ccc(S(=O)(=O)N3CCOCC3)cc2[N+](=O)[O-])cc1`?
LASV entry inh: -28.8%; Cycloheximide cs: -2.1; HCV inh: inconclusive; Marburg entry inh: inconclusive; FMDV inh: -6.5%; Shiga inhibitor: -21.2

How did O=C(c1ccccc1)c1ccc(OCCO)cc1 do in these assays?
Cycloheximide cs: 15.9; HCV inh: 0.3%; FMDV inh: 55.3%; Shiga inhibitor: 38.2*

Results for COc1ccc(NC(=O)c2cc([N+](=O)[O-])ccc2N2CCCCC2)cc1 ?
LASV entry inh: -2.1%[46.1 µM]; Cycloheximide cs: -8.9; HCV inh: inconclusive; Marburg entry inh: -22.7%[46.1 µM]; FMDV inh: -2.2%; Shiga inhibitor: -9.8

Results for O=C(Nc1ccc(NC(=O)c2ccccc2Cl)cc1)c1cccnc1 ?
LASV entry inh: 0.5%[46.1 µM]; Cycloheximide cs: 0.9; HCV inh: -12.2%; Marburg entry inh: inconclusive; FMDV inh: 11.9%; Shiga inhibitor: 13.6

Results for CN(C)C(CNC(=O)c1sc2ccccc2c1Cl)c1ccco1 (stereo not given) ?
FMDV inh: 25.3%

Results for O=C(Nc1cccnc1)Nc1ccccn1 ?
LASV entry inh: -0.7%; Cycloheximide cs: -1.8; HCV inh: 11.6%; Marburg entry inh: 11.4%[46.1 µM]; FMDV inh: 56.3%; Shiga inhibitor: 1.7

Results for O=C(COc1ccc(-c2ccccc2)cc1)Nc1cccnc1 ?
HCV inh: inconclusive; FMDV inh: -15.9%

What do the screens show for `Cc1ccc(NC(=S)N/N=C/c2cccn2Cc2ccccc2F)cc1`?
LASV entry inh: inconclusive; Cycloheximide cs: 1.3; HCV inh: 5.0%; Marburg entry inh: -12.4%[46.1 µM]; FMDV inh: -17.5%; Shiga inhibitor: -3.5

How did Cc1cccc(NC(=S)N/N=C/c2ccc([N+](=O)[O-])s2)c1 do in these assays?
LASV entry inh: 15.8µM*; Cycloheximide cs: 18.9; HCV inh: 8.91µM*; Marburg entry inh: inconclusive; FMDV inh: -11.8%; Shiga inhibitor: 32.4*

What do the screens show for `Cc1cccc(NC(=O)c2ccc(N3CCCCC3)c([N+](=O)[O-])c2)n1`?
LASV entry inh: inconclusive; Cycloheximide cs: 46.0*; HCV inh: -27.0%; Marburg entry inh: inconclusive; FMDV inh: 0.0%; Shiga inhibitor: 68.7*

How did CC[n+]1c(C)cc2c(sc3ccccc32)c1C do in these assays?
Cycloheximide cs: 1.2; HCV inh: inconclusive; FMDV inh: -9.8%; Shiga inhibitor: 2.5

What do the screens show for `O=C(/C=C/c1ccc2c(c1)OCO2)c1cccnc1`?
LASV entry inh: 16.4%[46.1 µM]; Cycloheximide cs: 22.4*; HCV inh: 17.7%; Marburg entry inh: 0.4%[46.1 µM]; FMDV inh: -21.9%; Shiga inhibitor: 29.1

Results for COc1ccc(/C=C(\NC(=O)c2ccc(OC)cc2)C(=O)Nc2ccc(C(=O)O)cc2)cc1 ?
LASV entry inh: 3.4%[46.1 µM]; Cycloheximide cs: 0.7; HCV inh: 4.1%; Marburg entry inh: 10.0%[46.1 µM]; FMDV inh: -7.7%; Shiga inhibitor: 1.4

What do the screens show for `COc1c(O)ccc(/C=C(\C#N)c2nc3ccccc3[nH]2)c1[N+](=O)[O-]`?
LASV entry inh: 17.8%; Cycloheximide cs: 40.5*; HCV inh: -1.7%; Marburg entry inh: -5.3%; FMDV inh: -6.6%; Shiga inhibitor: 63.9*

Results for COc1ccc(C(=O)NNc2ccccc2)cc1 ?
LASV entry inh: 0.7%; Cycloheximide cs: 15.4; HCV inh: 24.3%; Marburg entry inh: inconclusive; FMDV inh: -6.6%; Shiga inhibitor: 13.2

What do the screens show for `O=C(NNC(=O)c1cccs1)c1ccc(F)cc1`?
LASV entry inh: 8.0%[46.1 µM]; Cycloheximide cs: 21.7*; HCV inh: 20.0%; Marburg entry inh: 21.8%[46.1 µM]; FMDV inh: 43.4%; Shiga inhibitor: 49.9*

Results for CCOc1ccc(S(=O)(=O)Nc2cccc(-c3ccc(N4CCCCCC4)nn3)c2)cc1 ?
Cycloheximide cs: 24.8*; HCV inh: -21.0%; FMDV inh: 25.0%; Shiga inhibitor: 41.4*

How did OCCC1CN(CC(c2ccccc2)c2ccccc2)CCN1C1CCCC1 (stereo not given) do in these assays?
LASV entry inh: inconclusive; Cycloheximide cs: -2.2; HCV inh: inconclusive; Marburg entry inh: 13µM*; FMDV inh: -17.1%; Shiga inhibitor: 10.5
